Results as given in PubChem BioAssay (NCI).
Several values for one entry are separate records, joined by “and”; a condition that tells them apart may be missing. Equal values may be shown once. The panel holds about 79,000 compounds, 15% with a hit somewhere; the sample as a whole holds those more often. A number with no mark means an inactive call. Activity calls are given as the source filed them. No stated cut-off is given here; in the data, active means growth inhibition above about 70%; inactive means the rest.

How the values were obtained:
[1] = NCI Yeast Anticancer Drug Screen. Data for the rad50 strain (AID 155);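 further: 0% = growth of vehicle-only cultures of the same strain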; conditions: S. cerevisiae rad50 strain growth inhibition; at 50.0 µM; hits give high values
In short: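 Readout: growth inhibition relative to vehicle-treated cultures. Compound exposure was carried out in a genetically defined yeast strain deficient in DNA damage repair.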

[2] = NCI Yeast Anticancer Drug Screen. Data for the mec2-1 strain (AID 157); conditions: S. cerevisiae mec2-1 strain, at 50.0 µM, hits give high values
In short: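 Using mec2-1 yeast: add compound, measure growth, express inhibition versus vehicle-treated cultures.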

[3] = NCI Yeast Anticancer Drug Screen. Data for the sgs1 mgt1 strain (AID 161);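 further: 0% = growth of cultures given vehicle only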; conditions: S. cerevisiae sgs1 mgt1 strain, at 50.0 µM, hits give high values
In short: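 Percent growth inhibition was derived by comparing compound-exposed mutant yeast with vehicle-exposed cultures. The strain carries alterations in DNA damage repair.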

[4] = NCI Yeast Anticancer Drug Screen. Data for the cln2 rad14 strain (AID 165);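 further: 0% = growth equal to vehicle treated cultures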; conditions: S. cerevisiae cln2 rad14 strain, at 50.0 µM, hits give high values
In short: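 Yeast strain cln2 rad14, bearing defects in cell cycle control and DNA repair, serves as the test system; values reflect growth inhibition compared with vehicle.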

[5] = NCI Yeast Anticancer Drug Screen. Data for the bub3 strain (AID 167); conditions: S. cerevisiae bub3 mutant strain, at 50.0 µM, hits give high values
In short: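 Readout: yeast growth inhibition, expressed relative to vehicle-only wells. The test organism is a mutant strain from a panel with lesions in DNA repair or checkpoint genes.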

[6] = NCI Yeast Anticancer Drug Screen. Data for the mlh1 rad18 strain (AID 175); conditions: S. cerevisiae mlh1 rad18 strain growth inhibition; at 50.0 µM; hits give high values
In short: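 Steps: expose repair-defective yeast to compound; measure growth; express inhibition against vehicle-treated controls.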

Compound | growth inhibition [1] | growth inhibition [2] | growth inhibition [3] | growth inhibition [4] | growth inhibition [5] | growth inhibition [6]
CP1(=O)CCC23CCCCC21O3 (centres undefined) | 7.9% | -34.8% | -2.3% | -20.8% | 11.7% | -4.25%
Cc1ccc([As]=[As]c2ccc(C)cc2N)c(N)c1 (centres undefined) | -12.3% | -2.8% | -3.95% | -9.95% | 9.05% | -9.6%
CN(C)P(=S)(N(C)C)N1CCOCC1 | -7.6% | -13.3% | 6.55% | -16.8% | -28.3% | -9%
FC(F)(F)C1(F)N(Cc2ccccc2)C1(F)C(F)(F)F (centres undefined) | 9.1% | -7.5% | -10.3% | -6.65% | 7% | -9.95%
CCOP(=O)(OCC)Oc1ccc([N+](=O)[O-])c(CC)c1 | -2.55% | -3.55% | -0.3% | 3.5% | 18.5% | -8.25%
O=C1C2CCN(CC2)C1(CO)CO | -4.4% | -4.25% | -26.6% | -58.1% | -30.4% | -20.2%
COc1cc2c3cc1Oc1c(OC)c(OC)cc4c1C(Cc1ccc(cc1)Oc1cc(ccc1O)CC3N(C)CC2)N(C)CC4 (centres undefined) | -18.4% and 5.95% | -30.8% and -27.1% | -9.65% and -29.5% | 12.7% and -14.9% | -0.55% and -12.1% | -10.6% and -41%
NC(Cc1ccc(Cl)cc1)P(=O)(O)O (centres undefined) | 7.7% | -4.35% | -6.75% | -53.9% | -12.1% | -16.1%
Oc1cc(Cl)c(O)c(Cl)c1 | 2.9% | -2.05% | 4.15% | -37.9% | -20.2% | -7.55%
Cn1c(=S)[nH]n(CCOc2ccccc2)c1=S | -7.15% | -5.35% | -5.85% | -18.4% | 3.45% | -6.05%
CCCCCCNCCc1cnc[nH]1 | 12.8% | 3.1% | 15% | 17.5% | 2.75% | -68.7%
CN(C)CCCCCCN(C)C | -8.85% | 3.9% | -12.5% | -9.8% | 6.9% | -4.75%
O=C(CN1CC1)NCCCCCCCNC(=O)CN1CC1 | -13.4% | 3.5% | 1.6% | 8.15% | -4.15% | 25.4%
CC(C)OC(N)=O | -2.35% | -24.9% | 29.2% | 13.6% | -21% | -6.85%
O=C1CN=CN1 | -8.85% | 8.85% | -0.45% | -12.6% | -7.5% | -5.3%
Cc1ccc2nc(NC(=O)C(=O)C3C(=O)NC(=S)NC3=O)sc2c1 | -2.75% | -19.1% | 2.85% | 2.4% | -8.95% | -40%
O=c1[nH]c(=S)[nH]c(O)c1/C=C1\C=CC=N1 | -22.9% | -3.95% | -3.45% | 1.85% | 3.3% | -14.1%
O=C(O)CCCNSc1ccccc1[N+](=O)[O-] | 71.2% (active) | 44.5% | 73% (active) | 48.9% | 68.4% | 72% (active)
CCC1CN2CCC3(C(=O)Nc4ccccc43)C2CC1/C(=C/OC)C(=O)OC (centres undefined) | -1.8% | -12.3% | 7.85% | 2.55% | 13.7% | 12.4%
ClCCN(CCCl)c1ccc(C2=Nc3cccc4cccc(c34)N2)cc1 | 3.65% | 9.8% | 6.75% | -0.25% | -8.05% | 5.05%

Compound | growth inhibition [1] | growth inhibition [2] | growth inhibition [3] | growth inhibition [4] | growth inhibition [5] | growth inhibition [6]
O=c1ccc(=O)[nH][nH]1 | 6.25% and 36.3% and -4.05% | 10.2% and 23.1% and -12.5% | 5.6% and 7.25% and -6.05% | 3.85% and 27.6% and -7.1% | 1.65% and 30% and 26.9% | 10.8% and 16.1% and 6.25%
CN(C)S(=O)(=O)N(SC(F)(Cl)Cl)c1ccccc1 | 98.8% (active) | 99.5% (active) | 99.4% (active) | 98.8% (active) | 99.2% (active) | 99% (active)
CC(=O)N1CCCN(C)/C1=N/[N+](=O)[O-] | -20.1% | -14.8% | -6.7% | -10.9% | -15.4% | -13.9%
CCOP(=O)(OCC)C(C#N)Cc1ccco1 (centres undefined) | -19.2% | -23.9% | -14.1% | -9.4% | -4.1% | 1.9%
CC(N)CCc1ccccc1 (centres undefined) | 2.7% | -19.9% | -1.15% | 24.7% | 3.6% | 12.4%
O=C=Nc1ccccc1Cl | 12.5% | 3.1% | -1.15% | 5.45% | 4.2% | 5.15%
CCC[N+](CCC)(CCC)CCC.N#CC(C#N)=C([SH2+])[SH2+].N#CC(C#N)=C([SH2+])[SH2+].N#CC(C#N)=C([SH2+])[SH2+].[Cr+3] | -3.1% | 10.2% | 11.8% | -35% | 9.1% | 7.5%
CC(C)(C)NC(=O)CCl | -9.6% | -1.35% | -6.1% | -10.2% | 7.45% | -7.85%
CN(c1ccccc1)[N+](=O)[O-] | -9.45% | -12.2% | -14.2% | -5.1% | -7.8% | -5.3%
COC(=O)C1C2CCCN2OC1(C)CO (centres undefined) | -2.6% | 12.5% | 12.4% | 2.45% | 12.9% | 2.1%
CCOC(=O)C1C(=O)CN2CCc3c([nH]c4ccccc34)C12C(=O)OCC (centres undefined) | 21.2% | 15.3% | 31.6% | 15.6% | 1.95% | 24.4%
CCCC(C)OP(=O)(OCC)OCC (centres undefined) | 2.2% | -2.7% | -5.35% | -48.4% | 14.4% | -3.5%
Fc1ccc(C2(N3CCC4(CC3)OCCO4)CCCCC2)cc1 | -8.05% | 9% | 14.1% | -15.5% | 0.1% | 5.6%
O=S(=O)(F)c1cc(Cl)c(S)cc1Cl | 7.75% | -1.85% | 4.2% | 16.1% | -1.55% | -2.45%
COc1ccccc1N=Nc1cccc[c]1[Hg][Cl] | 98.2% (active) | 99% (active) | 98.7% (active) | 98.7% (active) | 98% (active) | 98.3% (active)
[CH3][Sn]1([CH3])[c]2ccccc2Oc2cccc[c]21 | -11.9% | 1.65% | 4.7% | -1.2% | 33.5% | -17.6%
C/C(=N\NC(N)=O)C(CN(C)C)C(c1ccccc1)c1c(O)c2ccccc2oc1=O (centres undefined) | 15.8% | 21.1% | 15.6% | 5% | 9.7% | 8%
CC(=O)O | 2.15% | -13% | 7.5% | 4.05% | 1.45% | 0.55%
CC1(C)C(=O)C=CC2(C)C3CCC4(C)C(O)CCC4(C)C3CCC12 (centres undefined) | 9.6% | -10.2% | 7.2% | -30.1% | 13.8% | 20.1%
